Laboratory results taken from PubChem BioAssay.
Results filed as inconclusive are left out. Activity calls are given as the source filed them.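 The calls were made as follows, unless noted: active = GFP response, as percent of the DMSO control, above the screen-wide mean plus 3 SD, about 139; inconclusive = no response measured because the compound's own fluorescence interfered; inactive = the rest.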

Experiments:
[1] = yeast TOR pathway RPL19A-GFP modulators, primary screen, cell-based, S. cerevisiae, multiplex flow cytometry (AID 1862; in the data active = percent of DMSO control GFP below about 86%;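 also: lower values mimic rapamycin by blocking the RPL19A rise seen in DMSO cells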); conditions: S. cerevisiae RPL19A-GFP strain, flow cytometry fluorescence, 3 h; at 10 µM; stronger effect = lower value
[2] = modulators of MEP2-GFP levels in yeast, primary screen, S. cerevisiae, multiplex flow cytometry (AID 1867);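 also: median GFP channel fluorescence of barcode-gated MEP2-GFP cells measured by flow cytometry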; conditions: S. cerevisiae MEP2-GFP strain, 3 h, at 10 µM, stronger effect = higher value, 100% means same as DMSO wells
[3] = modulators of CIT2-GFP expression in yeast, primary screen, S. cerevisiae, GFP fusion, multiplex flow cytometry (AID 1870;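 active = percent response above a set limit, the screen-wide mean plus 3 SD, cut at about 130% in these data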;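 also: barcoded CIT2-GFP strain pooled with four other GFP strains with rapamycin as positive control; median GFP fluorescence per well over plate mean of DMSO wells so 100% = DMSO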); conditions: 3 h, at 10 µM, stronger effect = higher value
[4] = modulators of LAP4-GFP expression in yeast, primary screen, S. cerevisiae, multiplex flow cytometry (AID 1873;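 active = GFP signal, as percent of the solvent control, above the screen mean plus 3 SD, about 149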); conditions: 3 h, at 10 µM, stronger effect = higher value
[5] = modulators of AGP1-GFP expression in yeast TOR pathway, primary screen, cell-based, multiplex flow cytometry, S. cerevisiae (AID 1887;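 active = GFP signal above the screen-wide mean plus 3 SD, that is over about 124.5% of the solvent control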;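 also: AGP1-GFP fusion strain of S. cerevisiae within a five-strain barcoded multiplex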); conditions: 3 h, at 10 µM, stronger effect = higher value
[6] = inhibitors of CD8+ T cell-vesicle binding, pilot screen, LFA-1/ICAM-1 modulator project, MLPCN validation set, flow cytometry (AID 2523;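 active = response below a set limit, under 55% cells CD8-positive and vesicle-bound, and CD8 cells' 90th-percentile brightness under 279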;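 as to vesicle binding response: mean PE anti-B7-1 fluorescence of CD8+ cells relative to row control; 100% = QL9-loaded vesicles with DMSO vehicle in the same plate row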); conditions: 2C mouse CD8+ T cells, at 7 µM, stronger effect = lower value; double positive events: measured here: CD8+/vesicle+ event percentage
[7] = molecular target: Integrin beta-1 (Homo sapiens) + Integrin alpha-4 (Homo sapiens) (UniProt P13612+P05556); assay: inhibition of HUTS-21 binding to VLA-4, pilot screen, VLA-4 allosteric modulator project, U937 cells, HUTS-21 mAb, flow cytometry, validation set (AID 2674;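 active = inhibition above 50%, about 3 SD of the validation set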;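 also: antibody binding induced by the VLA-4 ligand LDV present at three times its Kd; 0% = LDV ligand with antibody and no compound and 100% = antibody without LDV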); conditions: HUTS-21 LIBS mAb binding, at 6.7 µM, stronger effect = higher value, binding induced by LDV ligand
[8] = superoxide lowering in aged yeast cells, pilot screen, validation compound set (AID 2706;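 active = superoxide response below 65% of plate, a cut near 3 SD across the whole screen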;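 also: yeast exposed to compound for one week at 30 degrees C before staining; 100% = mean of all compound wells on the same plate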); conditions: S. cerevisiae aging, superoxide DHE fluorescence; at 10 µM; stronger effect = lower value
[9] = molecular target: Beta-adrenergic receptor kinase 1 (Homo sapiens) (UniProt P25098); assay: GRK2 binders displacing RNA aptamer, biochemical, validation, human GRK2, bead flow cytometry (AID 488806;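 active = aptamer binding inhibition above 30%, about 3 SD of noise from non-fluorescent compounds; inactive = inhibition at or below 30%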); conditions: bead-bound GRK2, FAM-aptamer displacement, at 10 µM, stronger effect = higher value
[10] = molecular target: Beta-2 adrenergic receptor (Homo sapiens) (UniProt P07550); assay: beta2AR agonists driving receptor internalization, pilot screen, cell-based, FAP fluorogen, flow cytometry, validation set (AID 504459;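 active = percent response above 42, roughly 3 SD of non-fluorescent test compounds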;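 also: agonist-driven loss of surface beta2AR via internalization measured by FAP dye flow cytometry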); conditions: Am2.2-beta2AR cells, FAP surface receptor flow cytometry; at 10 µM; stronger effect = higher value
[11] = molecular target: AP-2 complex subunit beta (Homo sapiens) (UniProt P63010); assay: inhibitors of arrestin peptide binding to AP2, pilot screen, biochemical, validation set, GST-AP2 beads, flow cytometry (AID 504541;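 active = inhibition above 54%, about 3 SD of non-fluorescent compounds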;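 also: AP2 carries R879A mutation and is captured from E. coli lysate; bead-bound FITC arrestin peptide fluorescence measuring arrestin peptide binding to AP2; 0% = DMSO wells and 100% = excess unlabeled arrestin peptide control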); conditions: FITC arrestin peptide, at 10 µM, stronger effect = higher value, AP2 beta2 appendage fragment, R879A mutant
[12] = yeast V-ATPase proton transport modulators, S. cerevisiae, pHLuorin, HTS validation (AID 504600; in the data active = response above about 15%;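 also: plate controls were DMSO for no effect and reference compound for full effect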); conditions: S. cerevisiae pHLuorin cytosolic pH, at 10 µM, stronger effect = higher value
[13] = tested on: anti-desmoglein-3 scFv antibody binding to human DSG3; assay: inhibitors of anti-DSG3 scFv binding to DSG3, pilot screen, biochemical, validation compound set, bead-based, flow cytometry (AID 588368;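 active = binding below the plate cutoff, the plate median minus 3 SD, with a reading above zero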;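 also: signal is the median channel fluorescence of bead-bound GFP antibody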); conditions: Protein G beads, DSG3-Fc, scFv-GFP binding, at 10 µM, stronger effect = lower value
[14] = inhibitors of fungal efflux pumps CDR1, CDR2, MDR1, pilot screen, validation compound set, multiplex, phenotypic (AID 588506;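 active = efflux inhibition above 0.42, the validation set average plus 4 SD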;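 also: Nile Red retained in cells so higher fluorescence means more efflux inhibition; 0 = negative control wells and 1 = enniatin B 25 µM full block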); conditions: S. cerevisiae pump-expressing triplex, Nile Red efflux flow cytometry; at 10 µM; stronger effect = higher value; the pumps come from Candida albicans
[15] = molecular target: ATP-binding cassette sub-family B member 6 (Homo sapiens) (UniProt Q9NP58); assay: ABCB6 transporter inhibitors, pilot screen, K562-ABCB6 cells, flow cytometry, validation set (AID 588550;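 active = inhibition above the screen-wide mean plus 3 SD, about 51%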;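 also: 0% = DMSO wells and 100% = benzethonium chloride 70 µM positive control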); conditions: K562-ABCB6 porphyrin accumulation, 1 h, at 10 µM, stronger effect = higher value
[16] = promoters of myeloid differentiation in arrested cells, primary screen, cell-based, GFP/MAC1 double positive, flow cytometry, validation set (AID 588685;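 active = differentiation response of at least 50%, scaled between solvent and reference control, from cells with both markers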;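 also: compound exposure lasts four days before antibody staining and flow analysis; 0% = DMSO wells and 100% = 5 µM fulvestrant positive control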); conditions: ER-HoxA9 marrow cells, stronger effect = higher value, normalized: vehicle 0, fulvestrant 100

Beta-adrenergic receptor kinase 1 (Homo sapiens), sequence (P25098 whole entry, looked up): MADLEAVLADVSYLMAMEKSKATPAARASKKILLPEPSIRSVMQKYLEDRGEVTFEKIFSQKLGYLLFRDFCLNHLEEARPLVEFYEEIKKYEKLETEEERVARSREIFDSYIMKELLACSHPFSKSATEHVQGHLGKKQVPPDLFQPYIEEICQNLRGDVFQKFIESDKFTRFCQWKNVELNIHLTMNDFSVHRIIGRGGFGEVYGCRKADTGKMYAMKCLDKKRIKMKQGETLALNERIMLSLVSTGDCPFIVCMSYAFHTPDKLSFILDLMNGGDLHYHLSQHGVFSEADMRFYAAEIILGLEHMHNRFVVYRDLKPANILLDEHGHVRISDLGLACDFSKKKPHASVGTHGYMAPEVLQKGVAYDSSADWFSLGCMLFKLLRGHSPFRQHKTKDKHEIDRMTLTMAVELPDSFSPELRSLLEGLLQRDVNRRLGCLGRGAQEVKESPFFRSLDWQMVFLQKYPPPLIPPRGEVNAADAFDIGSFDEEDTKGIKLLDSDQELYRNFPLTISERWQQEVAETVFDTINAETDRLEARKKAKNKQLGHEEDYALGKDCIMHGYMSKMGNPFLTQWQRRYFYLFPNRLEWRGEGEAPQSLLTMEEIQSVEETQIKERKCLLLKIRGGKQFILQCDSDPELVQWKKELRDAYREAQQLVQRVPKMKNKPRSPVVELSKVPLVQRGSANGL
Beta-2 adrenergic receptor (Homo sapiens), sequence (P07550 whole entry, looked up): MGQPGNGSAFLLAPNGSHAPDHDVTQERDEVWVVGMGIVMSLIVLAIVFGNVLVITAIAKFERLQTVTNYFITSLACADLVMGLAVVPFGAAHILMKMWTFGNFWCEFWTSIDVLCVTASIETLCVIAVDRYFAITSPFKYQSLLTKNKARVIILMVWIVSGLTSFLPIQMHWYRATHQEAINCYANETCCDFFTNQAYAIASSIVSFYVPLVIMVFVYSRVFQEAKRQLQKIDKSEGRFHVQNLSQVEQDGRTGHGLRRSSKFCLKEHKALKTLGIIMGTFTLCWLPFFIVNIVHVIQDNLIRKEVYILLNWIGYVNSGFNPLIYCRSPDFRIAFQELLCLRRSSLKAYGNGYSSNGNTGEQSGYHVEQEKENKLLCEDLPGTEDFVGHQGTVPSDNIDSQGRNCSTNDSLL
Integrin beta-1 (Homo sapiens) + Integrin alpha-4 (Homo sapiens), sequence (P05556 whole entry, looked up): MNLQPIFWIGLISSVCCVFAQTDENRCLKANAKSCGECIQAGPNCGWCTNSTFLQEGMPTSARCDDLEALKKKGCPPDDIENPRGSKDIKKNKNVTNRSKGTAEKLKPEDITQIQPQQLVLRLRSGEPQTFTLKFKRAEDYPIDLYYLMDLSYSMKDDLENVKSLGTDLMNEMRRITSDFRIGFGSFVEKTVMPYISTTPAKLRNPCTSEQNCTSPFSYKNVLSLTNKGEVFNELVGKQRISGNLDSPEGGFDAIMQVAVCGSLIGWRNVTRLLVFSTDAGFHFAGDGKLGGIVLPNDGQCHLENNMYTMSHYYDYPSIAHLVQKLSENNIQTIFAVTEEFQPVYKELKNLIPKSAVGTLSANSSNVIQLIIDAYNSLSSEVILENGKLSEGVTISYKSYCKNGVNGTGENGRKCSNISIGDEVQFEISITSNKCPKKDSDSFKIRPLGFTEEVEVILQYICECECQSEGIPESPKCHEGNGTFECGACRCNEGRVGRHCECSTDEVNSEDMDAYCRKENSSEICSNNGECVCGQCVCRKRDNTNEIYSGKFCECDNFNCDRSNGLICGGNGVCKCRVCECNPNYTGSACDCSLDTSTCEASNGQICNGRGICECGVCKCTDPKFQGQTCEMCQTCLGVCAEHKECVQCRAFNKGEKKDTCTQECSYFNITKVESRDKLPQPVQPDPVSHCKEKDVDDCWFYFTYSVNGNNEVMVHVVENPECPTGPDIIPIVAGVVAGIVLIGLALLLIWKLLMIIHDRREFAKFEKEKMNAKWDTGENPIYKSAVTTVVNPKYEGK
Integrin beta-1 (Homo sapiens) + Integrin alpha-4 (Homo sapiens), sequence (P13612 whole entry, looked up): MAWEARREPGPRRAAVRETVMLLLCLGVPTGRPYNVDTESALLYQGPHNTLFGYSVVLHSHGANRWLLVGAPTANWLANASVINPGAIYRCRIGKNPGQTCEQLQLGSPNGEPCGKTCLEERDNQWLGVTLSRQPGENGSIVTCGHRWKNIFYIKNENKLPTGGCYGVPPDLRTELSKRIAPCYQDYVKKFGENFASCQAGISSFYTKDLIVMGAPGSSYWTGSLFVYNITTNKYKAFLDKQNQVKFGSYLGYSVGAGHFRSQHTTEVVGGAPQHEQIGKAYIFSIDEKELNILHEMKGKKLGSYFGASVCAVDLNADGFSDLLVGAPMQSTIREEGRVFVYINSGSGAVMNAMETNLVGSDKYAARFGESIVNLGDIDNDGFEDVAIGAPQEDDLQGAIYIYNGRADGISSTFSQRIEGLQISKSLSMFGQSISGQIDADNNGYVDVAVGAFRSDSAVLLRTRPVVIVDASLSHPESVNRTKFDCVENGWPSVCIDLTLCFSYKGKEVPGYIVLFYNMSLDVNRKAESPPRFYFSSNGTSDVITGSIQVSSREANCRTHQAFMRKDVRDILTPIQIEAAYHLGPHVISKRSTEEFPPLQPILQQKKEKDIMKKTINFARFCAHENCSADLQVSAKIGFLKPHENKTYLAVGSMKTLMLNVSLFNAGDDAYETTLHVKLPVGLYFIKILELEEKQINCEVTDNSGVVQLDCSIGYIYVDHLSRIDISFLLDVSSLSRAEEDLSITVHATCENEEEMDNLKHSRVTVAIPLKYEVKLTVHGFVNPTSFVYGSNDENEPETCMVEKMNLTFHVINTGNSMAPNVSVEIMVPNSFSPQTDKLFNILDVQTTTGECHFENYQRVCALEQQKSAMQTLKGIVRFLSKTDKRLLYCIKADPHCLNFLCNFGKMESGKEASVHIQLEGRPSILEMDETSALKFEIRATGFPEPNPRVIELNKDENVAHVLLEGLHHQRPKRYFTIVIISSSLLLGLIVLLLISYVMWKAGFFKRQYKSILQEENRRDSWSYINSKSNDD
ATP-binding cassette sub-family B member 6 (Homo sapiens), sequence (Q9NP58 whole entry, looked up): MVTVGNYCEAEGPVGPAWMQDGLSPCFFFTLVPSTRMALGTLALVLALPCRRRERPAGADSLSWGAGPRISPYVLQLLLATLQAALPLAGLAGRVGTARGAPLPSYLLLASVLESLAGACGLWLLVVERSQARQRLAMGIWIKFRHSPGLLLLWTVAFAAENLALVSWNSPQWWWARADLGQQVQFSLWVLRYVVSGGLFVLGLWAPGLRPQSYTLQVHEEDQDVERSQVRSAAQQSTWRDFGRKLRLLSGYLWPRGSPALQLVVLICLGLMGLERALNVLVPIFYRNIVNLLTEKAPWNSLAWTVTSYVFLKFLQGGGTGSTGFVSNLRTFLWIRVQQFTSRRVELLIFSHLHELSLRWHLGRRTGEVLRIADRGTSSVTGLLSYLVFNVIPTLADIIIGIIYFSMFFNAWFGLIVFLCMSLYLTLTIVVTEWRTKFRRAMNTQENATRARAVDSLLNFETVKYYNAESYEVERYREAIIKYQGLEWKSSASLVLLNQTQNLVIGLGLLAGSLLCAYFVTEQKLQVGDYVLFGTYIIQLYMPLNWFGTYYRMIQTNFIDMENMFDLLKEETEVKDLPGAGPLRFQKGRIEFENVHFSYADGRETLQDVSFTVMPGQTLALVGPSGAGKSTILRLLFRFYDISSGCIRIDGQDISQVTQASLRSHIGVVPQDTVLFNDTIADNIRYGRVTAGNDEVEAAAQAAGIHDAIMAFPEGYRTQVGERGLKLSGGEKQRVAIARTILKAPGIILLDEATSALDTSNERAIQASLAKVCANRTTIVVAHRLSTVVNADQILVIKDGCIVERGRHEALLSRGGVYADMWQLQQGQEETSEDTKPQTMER
AP-2 complex subunit beta (Homo sapiens), sequence (P63010 whole entry, looked up, the tested form may be a part, one chain of several): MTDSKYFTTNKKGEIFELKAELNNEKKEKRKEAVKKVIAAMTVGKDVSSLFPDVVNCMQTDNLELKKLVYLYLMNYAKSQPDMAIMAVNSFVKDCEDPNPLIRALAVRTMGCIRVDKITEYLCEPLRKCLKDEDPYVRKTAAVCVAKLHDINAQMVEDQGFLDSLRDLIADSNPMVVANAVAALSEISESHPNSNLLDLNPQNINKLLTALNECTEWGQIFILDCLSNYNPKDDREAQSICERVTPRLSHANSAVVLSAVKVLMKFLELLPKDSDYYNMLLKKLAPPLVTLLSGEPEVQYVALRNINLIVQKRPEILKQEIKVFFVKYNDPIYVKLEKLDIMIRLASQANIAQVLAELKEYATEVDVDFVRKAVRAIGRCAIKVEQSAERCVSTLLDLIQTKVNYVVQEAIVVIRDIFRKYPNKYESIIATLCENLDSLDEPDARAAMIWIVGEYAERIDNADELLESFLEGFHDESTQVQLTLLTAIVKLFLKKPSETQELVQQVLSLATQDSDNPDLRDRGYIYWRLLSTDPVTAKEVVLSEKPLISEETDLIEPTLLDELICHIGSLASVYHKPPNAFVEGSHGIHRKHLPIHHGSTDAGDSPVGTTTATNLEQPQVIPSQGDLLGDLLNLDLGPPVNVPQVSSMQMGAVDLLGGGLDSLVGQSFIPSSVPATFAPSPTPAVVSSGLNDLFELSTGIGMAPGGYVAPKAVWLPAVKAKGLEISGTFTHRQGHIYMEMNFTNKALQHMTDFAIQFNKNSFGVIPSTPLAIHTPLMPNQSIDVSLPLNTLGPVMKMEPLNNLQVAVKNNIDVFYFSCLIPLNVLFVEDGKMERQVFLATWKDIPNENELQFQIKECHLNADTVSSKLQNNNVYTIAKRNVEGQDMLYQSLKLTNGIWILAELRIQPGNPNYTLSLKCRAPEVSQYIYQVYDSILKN

Row | Structure (SMILES) | percent of DMSO control GFP [1] | GFP response vs DMSO [2] | percent response of DMSO control [3] | GFP response vs DMSO [4] | GFP response, % of DMSO [5] | double positive events [6] [%] | vesicle binding response [6] | inhibition [7] | superoxide response (% of plate) [8] | aptamer binding inhibition [9] | response [10] | inhibition [11] | response [12] | binding (% of control) [13] | efflux inhibition (fraction of control) [14] | inhibition [15] | differentiation response [16]
1 | COc1ccc(NC(=O)CC(c2ccccc2)c2ccco2)cc1 (stereo not given) | 103% (inactive) | 97.2% (inactive) | 105% (inactive) | 86.8% (inactive) | 96.8% (inactive) | 62.8 | 164% (inactive) | -15% (inactive) | 91.5% (inactive) | 2% (inactive) | -5.85% (inactive) | -3.8% (inactive) | 3.58% (inactive) | 100% (inactive) | -0.07 (inactive) | 3% (inactive) | 1.22% (inactive)
2 | CCCCC(=O)O[C@H]1CC[C@H]2[C@@H]3CCc4cc(O)ccc4[C@H]3CC[C@]12C | 100% (inactive) | 105% (inactive) | 109% (inactive) | 125% (inactive) | 116% (inactive) | 62.5 | 210% (inactive) | 29.5% (inactive) | 93.8% (inactive) | -4% (inactive) | 52.1% (active) | 30.7% (inactive) | -0.48% (inactive) | 106% (inactive) | -0.17 (inactive) | -1% (inactive) | -6.96% (inactive)
3 | Cn1c(=O)c2[nH]cnc2n(C)c1=O | 90.9% (inactive) | 133% (inactive) | 96.6% (inactive) | 80.9% (inactive) | 87.7% (inactive) | 67.8 | 159% (inactive) | -1.3% (inactive) | 95.3% (inactive) | 4% (inactive) | -0.49% (inactive) | -6.69% (inactive) | -2.04% (inactive) | 101% (inactive) | -0.46 (inactive) | 9% (inactive) | -2.46% (inactive)
4 | O=C(Nc1ccccc1C(=O)N1CCCCCC1)c1ccccc1Cl | 103% (inactive) | 103% (inactive) | 94.9% (inactive) | 96.5% (inactive) | 102% (inactive) | 60.2 | 146% (inactive) | -10.3% (inactive) | 115% (inactive) | 4% (inactive) | -9.01% (inactive) | 26.6% (inactive) | -0.64% (inactive) | 100% (inactive) | -0.06 (inactive) | 7% (inactive) | 8.02% (inactive)
5 | NS(=O)(=O)c1cc2c(cc1Cl)NC(C1C[C@H]3C=C[C@@H]1C3)NS2(=O)=O (stereo not given in full) | 104% (inactive) | 106% (inactive) | 105% (inactive) | 105% (inactive) | 106% (inactive) | 61.8 | 153% (inactive) | -19.9% (inactive) | 98.5% (inactive) | 2% (inactive) | -2.86% (inactive) | 11.5% (inactive) | -7.8% (inactive) | 97.3% (inactive) | 0.03 (inactive) | 10% (inactive) | -17.7% (inactive)
6 | C/C(CCc1oc2ccc(Cl)cc2c1-c1ccc(C)o1)=N\O | 101% (inactive) | 103% (inactive) | 103% (inactive) | 125% (inactive) | 102% (inactive) | 63.1 | 157% (inactive) | -16.4% (inactive) | 107% (inactive) | 0% (inactive) | -13% (inactive) | 4.9% (inactive) | 6.85% (inactive) | 111% (inactive) | 0 (inactive) | -3% (inactive) | 9.79% (inactive)
7 | CN(C)CCN(Cc1ccc(Cl)cc1)c1ccccn1 | 107% (inactive) | 112% (inactive) | 114% (inactive) | 114% (inactive) | 118% (inactive) | 61.2 | 125% (inactive) | 0.25% (inactive) | 96% (inactive) | -4% (inactive) | -7.41% (inactive) | 54.2% (active) | -5.25% (inactive) | 97.3% (inactive) | 0.37 (inactive) | 8% (inactive) | -19.2% (inactive)
8 | O=C(O)C(O)c1ccccc1 (stereo not given) | 101% (inactive) | 95.6% (inactive) | 105% (inactive) | 99.1% (inactive) | 102% (inactive) | 53.8 | 90.5% (inactive) | -6.45% (inactive) | 96.6% (inactive) | 5% (inactive) | 3.86% (inactive) | -5.56% (inactive) | 1.56% (inactive) | 104% (inactive) | -0.12 (inactive) | 12% (inactive) | -3.11% (inactive)
9 | Cn1c([N+](=O)[O-])cnc1COC(N)=O | 92.8% (inactive) | 136% (inactive) | 103% (inactive) | 83.6% (inactive) | 88.9% (inactive) | 62.7 | 157% (inactive) | 8.4% (inactive) | 98.7% (inactive) | 4% (inactive) | 5.28% (inactive) | -5.93% (inactive) | -3.52% (inactive) | 105% (inactive) | -0.35 (inactive) | 11% (inactive) | -3.28% (inactive)
10 | Cc1ccc(S(=O)(=O)N[C@@H](C)C(=O)N2CCC(C(=O)N3CCC[C@H]3C(=O)O)CC2)cc1 | 95% (inactive) | 129% (inactive) | 103% (inactive) | 79.2% (inactive) | 88.4% (inactive) | 71 | 174% (inactive) | 3.55% (inactive) | 92.7% (inactive) | 9% (inactive) | -2.38% (inactive) | -9.12% (inactive) | -1.19% (inactive) | 100% (inactive) | -0.2 (inactive) | 8% (inactive) | 0% (inactive)
